Source: PubChem BioAssay
The sample as a whole holds a higher share of hits than the screen did.
Cycloheximide cs – counter-screen hit for Shiga toxin inhibitors, cycloheximide; cell reporter, cycloheximide protein synthesis inhibition counterscreen; max response, %; hit rate 12% among 300,000; AID 2314; in the data active = max response mostly above about 13%, no sharp cut-off; inactive = mostly below about 14%; note: read at 38.3 µM for the half of the compounds with a filed dose
Giardia FBPA inh-1 – blocks Giardia fructose-bisphosphate aldolase activity. A8B2U2. purified Giardia FBPA. Potency, µM (series often up to 59.6 µM), usual class: inhibitors. hit rate 0.71% among 290,000; note: nearly all actives have a fitted effect of over 55% in size
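Giardia FBPA (40 nM reagent) was preincubated 10 min at RT with compound (up to 57.5 uM final), then substrate plus GAPDH/TPI/NAD/arsenate coupling system with diaphorase/resazurin was added; resorufin fluorescence (525/598 nm) was read after 20 min.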
Shiga toxin inh – blocks Shiga toxin action in Vero cells; Vero cells, Shiga toxin protein synthesis inhibition reporter; AID 2315; inhibition, % at 38.7 µM; hit rate 9.2% among 290,000; in the data active = inhibition mostly above about 28%, no sharp cut-off; inactive = mostly below about 43%
Tb PYK inh – blocks Trypanosoma brucei pyruvate kinase | TbPYK enzyme, Kinase-Glo Plus ATP luminescence, 45 min | Potency, µM (series often up to 76.8 µM), most hits filed as inhibitors | hit rate 0.12% among 410,000; note: nearly all actives have a fitted effect of over 50% in size
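Luminescence from Kinase-Glo Plus, added after a 45-minute room-temperature reaction, served as the end-point read-out. The enzyme and substrate were preincubated with compound before ADP (130 uM final) initiated turnover. Concentration-effect curves came from normalized qHTS data.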
RE007 growth inh – less growth of the S. pombe RE007 Vpr strain; S. pombe RE007 Vpr strain, BacTiter-Glo ATP luminescence, 24 h; Potency, µM (highest dose often 92.2 µM), usual class: inhibitors; hit rate 0.21% among 360,000; active = well fitted falling curve with a large enough effect; inconclusive = small, poorly fitted or top-dose-only effect; inactive = no such curve, though single readings can be large or run the other way; note: nearly all actives have a fitted effect of over 50% in size
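Fission yeast RE007 carrying one integrated HIV-1 vpr copy, seeded at OD 0.01 in PMG+AL medium with 23 nL pinned compound. Grown 24 h at 30 degrees; viability read by BacTiter-Glo luminescence after 5 min.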
LmPK inhibitor – LmPK (Leishmania mexicana) enzyme inhibition | purified LmPK, Kinase-Glo ATP luminescence, 1 h | Potency, µM (doses to about 57.5 µM), hits mostly inhibitors | hit rate 0.37% among 290,000
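Purified LmPK (0.1 nM) with 0.5 mM PEP and 0.1 mM ADP in imidazole buffer pH 7.2 with MgCl2/KCl, 1 h at room temperature. ATP formed was read by luciferase luminescence and normalized to no-enzyme and uninhibited controls.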
Giardia growth – blocks growth of Giardia lamblia trophozoites; shares compounds with Giardia FBPA inh-1; Potency, µM (series often up to 57.5 µM), hits mostly inhibitors; AID 2785; Giardia lamblia trophozoite growth inhibition; hit rate 5% among 1,500;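 note: trophozoites exposed to compound for 48 h at 37 °C; nearly all actives have a fitted effect of over 70% in size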
Mammal cell tox – mammalian cytotoxicity of Giardia aldolase inhibitor hits. mammalian cell viability counter-screen, qHTS. Potency, µM (top dose mostly 57.5 µM), most hits filed as inhibitors. AID 2786. hit rate 4% among 1,500. shares compounds with Giardia FBPA inh-1;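 note: Chinese hamster ovary cells used as mammalian cytotoxicity surrogate; viability measured as cellular ATP by luminescence; compound exposure lasted 48 h before reading; nearly all actives have a fitted effect of over 60% in size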
Giardia FBPA inh-2 – confirmation of Giardia fructose-bisphosphate aldolase inhibitors; shares compounds with Giardia FBPA inh-1; purified Giardia aldolase enzyme activity, qHTS; Potency, µM (series often up to 57.5 µM), usual class: inhibitors; hit rate 5% among 1,500; note: nearly all actives have a fitted effect of over 45% in size
Rabbit FBPA inh – blocks rabbit muscle aldolase in Giardia aldolase selectivity test; Rabbit muscle FBPA enzyme inhibition, selectivity counter-screen; hit rate 4% among 1,500; Potency, µM (series often up to 57.5 µM), hits mostly inhibitors; shares compounds with Giardia FBPA inh-1; note: nearly all actives have a fitted effect of over 60% in size
Target sequence (P00883 whole entry, looked up): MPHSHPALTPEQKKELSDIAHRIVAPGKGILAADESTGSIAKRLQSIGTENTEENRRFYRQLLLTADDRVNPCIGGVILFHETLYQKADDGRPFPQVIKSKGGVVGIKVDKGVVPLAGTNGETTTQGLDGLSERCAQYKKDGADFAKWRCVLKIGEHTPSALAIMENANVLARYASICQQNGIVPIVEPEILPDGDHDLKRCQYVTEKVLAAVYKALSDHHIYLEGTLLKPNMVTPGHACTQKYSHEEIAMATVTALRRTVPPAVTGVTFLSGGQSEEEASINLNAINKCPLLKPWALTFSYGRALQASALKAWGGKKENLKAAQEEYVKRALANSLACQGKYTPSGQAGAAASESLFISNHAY
GAPDH counter – GAPDH inhibition flagged for Giardia aldolase hits; hit rate 6% among 1,500; GAPDH coupling enzyme counterscreen, biochemical, qHTS; Potency, µM (top dose mostly 57.5 µM), usual class: inhibitors; shares compounds with Giardia FBPA inh-1; AID 2795; note: nearly all actives have a fitted effect of over 55% in size
Large screens that a line does not name were inactive (follow-up assays come after a bar, where shown); [ ] = dose if it differs, or a comment. Unless noted, calls come from the whole dose curve; as a rule, active = well fitted curve in the direction sought with a large enough effect; inconclusive = small, poorly fitted or top-dose-only effect, or another doubt; inactive = no such curve, though single readings can be large; an effect the other way counts as inactive or inconclusive.

COc1ccccc1N1CCN(Cc2ccc(SC)cc2)CC1	Giardia FBPA inh-1 16µM | Giardia growth inactive | Mammal cell tox inactive | Giardia FBPA inh-2 inactive | Rabbit FBPA inh inactive | GAPDH counter inactive
CC(=O)N1CCN(C(=O)CSc2nc3c(cnn3-c3ccccc3)c(=O)[nH]2)CC1	Cycloheximide cs 38.2, Giardia FBPA inh-1 39.8µM, Shiga toxin inh 77.6 | Giardia growth inconclusive | Mammal cell tox inactive | Giardia FBPA inh-2 inactive | Rabbit FBPA inh inactive | GAPDH counter inactive
O=C(N/N=C/c1ccc(Cl)c([N+](=O)[O-])c1)c1ccc2nc[nH]c2c1	none
CN(C)CCn1c(NCc2ccc3c(c2)OCO3)nc2ccccc21	Giardia FBPA inh-1 28.2µM | Giardia growth inconclusive | Mammal cell tox inactive | Giardia FBPA inh-2 inactive | Rabbit FBPA inh inactive | GAPDH counter inactive
COc1ccc2c(c1)CCc1c(C(=O)Nc3c(C)nn(Cc4ccc(Cl)c(Cl)c4)c3C)noc1-2	none (no result: Cycloheximide cs, Giardia FBPA inh-1, Shiga toxin inh, RE007 growth inh, LmPK inhibitor)
Cc1ccc(NC(=O)C(=O)NCCc2sc(-c3ccc(Cl)cc3)nc2C)cc1C	none (no result: Cycloheximide cs, Giardia FBPA inh-1, Shiga toxin inh, RE007 growth inh, LmPK inhibitor)
O=C(N/N=C\c1cn[nH]c1-c1ccccc1)c1cccnc1	none
COc1ccc(Cl)cc1Nc1nc(-c2cccnc2)cs1	none
O=C(C[n+]1ccccc1)Nc1c(Cl)cc(Cl)cc1Cl	Giardia FBPA inh-1 13µM | Giardia growth inactive | Mammal cell tox inactive | Giardia FBPA inh-2 inactive | Rabbit FBPA inh inactive | GAPDH counter inactive
COc1ccccc1CCNC(=O)Cc1c(C)c2cc3c(C(C)(C)C)coc3c(C)c2oc1=O	none (no result: Cycloheximide cs, Giardia FBPA inh-1, Shiga toxin inh, RE007 growth inh, LmPK inhibitor)
CCN(C(=O)CSc1nc2ccccc2n1CC(=O)N1CCCC(C)C1)c1ccccc1 (stereo not given)	none (no result: Cycloheximide cs, Giardia FBPA inh-1, Shiga toxin inh, RE007 growth inh, LmPK inhibitor)
O=c1c2cn[nH]c2[nH]c(=S)n1-c1ccccc1F	Giardia FBPA inh-1 7.1µM, Tb PYK inh inconclusive | Giardia growth inactive | Mammal cell tox inactive | Giardia FBPA inh-2 inactive | Rabbit FBPA inh inactive | GAPDH counter inactive
Cc1ccc(NC(=S)c2ccncc2)c(C)c1	Giardia FBPA inh-1 16µM | Giardia growth inactive | Mammal cell tox inactive | Giardia FBPA inh-2 inactive | Rabbit FBPA inh inactive | GAPDH counter inactive
COC(=O)C1=C(O)/C(=C\c2cc(C)n(-c3ccccc3F)c2C)N=C1C	Cycloheximide cs 33.6, Giardia FBPA inh-1 12.6µM, Shiga toxin inh 82.0 | Giardia growth inactive | Mammal cell tox inactive | Giardia FBPA inh-2 inactive | Rabbit FBPA inh inactive | GAPDH counter inactive
Cc1ccc(S(=O)(=O)N2CCN(C(=O)CSc3nnc(C)c(=O)[nH]3)CC2)cc1	Giardia FBPA inh-1 28.2µM | Giardia growth inconclusive | Mammal cell tox inactive | Giardia FBPA inh-2 inactive | Rabbit FBPA inh inactive | GAPDH counter inactive
O=c1c2cn[nH]c2[nH]c(=S)n1-c1ccccc1Cl	Giardia FBPA inh-1 25µM, RE007 growth inh inconclusive | Giardia growth inactive | Mammal cell tox inactive | Giardia FBPA inh-2 inactive | Rabbit FBPA inh inactive | GAPDH counter inactive
CN(C)c1ccc(CNC(=O)C2(C)C=CCN2C(=O)c2ccccc2)cc1 (stereo not given)	none (no result: Cycloheximide cs, Shiga toxin inh, Tb PYK inh, RE007 growth inh, LmPK inhibitor)
CC12CCC=CC1C(c1ccc(F)c(/C=C/c3ccccc3)c1)N(Cc1ccccc1)C2=O (stereo not given)	none (no result: Tb PYK inh, RE007 growth inh, LmPK inhibitor)
Cc1cc(C)nc(NN2C(=O)C=CC2=O)n1	Giardia FBPA inh-1 5.01µM | Giardia growth inconclusive | Mammal cell tox inactive | Giardia FBPA inh-2 inactive | Rabbit FBPA inh inactive | GAPDH counter inactive
O=C(NCCc1csc(-c2ccccc2)n1)c1ccco1	none
